Laboratory results taken from PubChem BioAssay AID651597 (National Center for Advancing Translational Sciences (NCATS), 2012).
The whole screen tested about 1,100 compounds, of which about 390 (35%) were called active. Not shown: some 30% with an inconclusive outcome. The call rests on the fitted dose curve; in most records, active means well fitted inhibition curve with a large enough effect; inconclusive means small, poorly fitted or top-dose-only effect; inactive means flat fitted curve, though single readings scatter. The list shows a part of the results.

These compounds were tested against Luciferin 4-monooxygenase (Photinus pyralis) (UniProt P08659) (assay: qHTS of Nrf2 Activators: Hit Validation in Secondary FLuc Assay). Conditions: firefly luciferase inhibition counter-screen, luminescence; series mostly up to 57.5 µM; activity, negative = inhibition: at the top concentration.
Method in brief: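 Purified firefly luciferase is tested for inhibition by compounds in the presence of its substrates, ATP and D-luciferin, each at Km. Inhibition marks likely false positives arising from reporter-enzyme stabilization.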
Further: nearly all actives have a fitted effect of over 65% in size.
On the % scale 0 is the no-effect control and ±100 the full control effect; potency means the concentration at half of the fitted maximal effect.

Compound | activity, negative = inhibition | Potency
Cc1nn(-c2ccc3ccccc3c2)c(=O)c2ccccc12 |  | 3.38 µM (active)
Cc1cc(NC(=S)NC(=O)c2ccco2)c2ccccc2n1 | -24.9% (inactive) | 
COc1ccc(OC)c(/C=C2\SC(=S)N(Cc3cccnc3)C2=O)c1 | -23.6% (inactive) | 
O=[N+]([O-])c1cccc2ccc(/C=C/c3ccc(F)cc3)nc12 |  | 2.39 µM (active)
C/C(=N\Nc1ccccn1)c1cccs1 |  | 2.39 µM (active)
O=C(O)c1ccc2c(=O)n3c(nc2c1)/C(=C/c1cccc(Cl)c1Cl)CC3 | -29.6% (inactive) | 
COc1ccc(Sc2cnn(-c3ccccc3)c(=O)c2Cl)cc1 | -21% (inactive) | 
COCCn1c(C(F)(F)F)ccc(NC(=O)c2ccccc2)c1=O |  | 4.78 µM (active)
CC(C)OC(=O)c1cn(-c2ccccc2)nc1-c1ccco1 |  | 6.75 µM (active)
CSc1ccccc1NC(=O)c1cc(-c2cccs2)on1 |  | 3.38 µM (active)
CNc1ccc(Br)cc(C(=O)/C=C/c2cccc(Cl)c2Cl)c1=O |  | 4.78 µM (active)
Cc1ccc2cccc(NC(=S)NC(=O)c3ccccc3)c2n1 |  | 6.01 µM (active)
Cn1c(=O)oc2cc(NC(=O)CCl)ccc21 | 6.28% (inactive) | 
O=c1oc(CCCO)cc2ccc(C#Cc3ccsc3)cc12 |  | 2.39 µM (active)
C(=N\Nc1nc2ccccc2[nH]1)/c1c[nH]c2ccccc12 |  | 1.35 µM (active)
CCC(CC)c1nnc(NC(=O)/C=C/c2ccco2)s1 | -1.49% (inactive) | 
c1ccc(C2=Nn3c(nnc3-c3ccco3)SC2)cc1 |  | 26.9 µM (active)
Cn1c(CC2C(=O)Nc3ccc(Br)cc32)nc2ccccc2c1=O (configuration not stated) | -7.26% (inactive) | 
COc1ccccc1NC(=O)c1ccc(Cl)c(S(=O)(=O)NCc2ccco2)c1 | -25.3% (inactive) | 
COC(=O)c1sccc1NC(=O)c1ccc(Br)s1 | -17.3% (inactive) | 
CC1(C)C(=O)OC(/C=C/c2cccc([N+](=O)[O-])c2)C(C)(C)C1=O (configuration not stated) | 1.52% (inactive) | 
Fc1cccc(Cc2c(-c3ccco3)nc3ccc(Br)cn23)c1 |  | 5.36 µM (active)
COc1cc(OCc2ccccc2)c(C(=O)/C=C/c2ccc3c(c2)OCO3)c(OC)c1OC | 2.26% (inactive) | 
COc1ccc(Cl)cc1NC(=O)c1cc(-c2ccccc2O)n[nH]1 | -23.7% (inactive) | 

Compound | activity, negative = inhibition | Potency
O=C(CC(=O)c1ccccn1)c1ccccc1 |  | 5.36 µM (active)
Cc1ccc(S(=O)(=O)c2nc(S(C)(=O)=O)sc2N2CCC(O)CC2)cc1 | -0.609% (inactive) | 
S=c1[nH]nc(COc2ccccc2)n1/N=C/C(Cl)=C/c1ccccc1 |  | 19 µM (active)
Cc1ccc(Nc2nc(C(N)=O)c(NC(=O)c3ccccc3Br)s2)cc1 |  | 13.5 µM (active)
O=C(/C=C/c1ccccc1)Nc1ncn[nH]1 |  | 10.7 µM (active)
O=[N+]([O-])c1cccc(-c2cnc3ccccc3n2)c1 | -28.7% (inactive) | 
COc1ccc(-c2cc3ccccc3c(=O)o2)cc1 |  | 0.478 µM (active)
O=C(/C(C=Nc1ccc(F)cc1)=C(/O)c1ccco1)C(F)(F)F |  | 10.7 µM (active)
O=C(NC(=S)Nc1cccc2cccnc12)c1cccs1 |  | 0.953 µM (active)
COc1ccccc1C(=O)NCc1nc2cccnc2n1Cc1ccc(F)cc1 | 2.77% (inactive) | 
O=C1C=C(Nc2cccc(Cl)c2)CC(c2ccco2)C1 (configuration not stated) | 1.07% (inactive) | 
Cc1ccccc1C(=O)Nc1nc2c(C)csc2c(=O)s1 | -24% (inactive) | 
O=C(/C=C/c1ccc(-c2ccccc2[N+](=O)[O-])o1)c1ccc(Br)cc1 |  | 6.01 µM (active)
CCc1nc(N)c(C#N)c(-c2ccco2)c1C | -17.2% (inactive) | 
CCc1nn2c(-c3ccco3)ccnc2c1-c1ccccc1 | 6.51% (inactive) | 
COc1ccc(OC)c2sc(NC(=O)CCS(=O)(=O)c3ccccc3)nc12 | -25.5% (inactive) | 
O=C(Nc1ccc2c(c1)C(=O)NC2=O)c1cccc(C(F)(F)F)c1 | 1.88% (inactive) | 
c1ccc(-c2nc3c4ccccc4ccn3c2Cc2ccsc2)cc1 |  | 1.51 µM (active)
O=[N+]([O-])c1cccc(-c2nc(-c3ccccn3)no2)c1 |  | 1.9 µM (active)
O=C(/C=C/c1ccccc1Cl)Nc1nc(-c2cccs2)ns1 |  | 1.69 µM (active)
Cc1ccc2cccnc2c1NC(=S)NC(=O)c1ccccc1 |  | 15.1 µM (active)
O=C(/C(C=Nc1cccc(C(F)(F)F)c1)=C(/O)c1ccco1)C(F)(F)F |  | 13.5 µM (active)
O=[N+]([O-])c1cccc(C=NN=Cc2ccccc2O)c1 |  | 0.601 µM (active)
O=C(CN1CCN(Cc2ccccc2Cl)CC1)N/N=C/C=C/c1ccco1 | 0.724% (inactive) | 

Compound | activity, negative = inhibition | Potency
C/C(=N\Nc1ccc2nncn2n1)c1ccc(Cl)s1 | -3.88% (inactive) | 
COC(=O)c1ccsc1NC(=O)CSc1nnnn1Cc1ccccc1 | -14.3% (inactive) | 
C1=C(c2ccc(-c3ccccc3)cc2)Nc2ncnn2C1c1ccco1 (configuration not stated) |  | 10.7 µM (active)
CC(C)Nc1ccc(-c2nc(-c3ccco3)no2)cc1[N+](=O)[O-] |  | 0.213 µM (active)
COc1ccc(-c2csc3nc(-c4cccnc4)nc(Cl)c23)cc1OC |  | 12 µM (active)
Nc1nccc(/C=C/c2c(F)cccc2Cl)n1 |  | 9.53 µM (active)
Cc1csc2nc(NC(=O)c3ccccc3)sc(=O)c12 |  | 2.39 µM (active)
Cc1cccc2cc3c(nc12)-c1ccccc1C3=O |  | 10.7 µM (active)
O=C(CN1CCN(Cc2ccccc2)CC1)N/N=C\C=C/c1ccco1 | -3.19% (inactive) | 
Cc1cccc(NC(=S)NC(=O)c2cccs2)n1 |  | 12 µM (active)
N#CC1CC(c2ccccc2)=NN1c1ccccc1[N+](=O)[O-] (configuration not stated) |  | 3.79 µM (active)
Cn1c(/C(C#N)=C(\O)c2cc(Cl)sc2Cl)nc2ccccc21 | -24.2% (inactive) | 
Cc1ccc(S(=O)(=O)c2nc(S(C)(=O)=O)sc2N2CCC3(CC2)OCCO3)cc1 | 0.757% (inactive) | 
O=C(Nc1ccc(F)cc1F)c1cc(-c2ccco2)nc2ccccc12 |  | 6.75 µM (active)
CCC/C(=N\NC(=O)c1ccco1)c1ccc(Cl)s1 | -0.842% (inactive) | 
O=c1c(Cl)c(N/N=C/c2ccc(Cl)cc2)cnn1-c1ccccc1 |  | 19 µM (active)
O=c1oc2ccccc2nc1/C=C(\O)c1ccc(Br)cc1 |  | 6.01 µM (active)
O=C(/C=C/c1ccco1)Nc1cccc2cccnc12 |  | 4.78 µM (active)
Cn1c(NCC2CCCCC2)nc2cc(-c3ccsc3)sc2c1=O | -9.1% (inactive) | 
COc1ccc2c(c1)Cc1c-2cc(Br)c(N)c1Br | -19.8% (inactive) | 
Fc1cccc(Nc2cc(-n3cccn3)ncn2)c1 |  | 10.7 µM (active)
COc1ccc(NC(=O)c2cc(-c3ccco3)on2)c(OC)c1 | -4.64% (inactive) | 
Brc1ccc(C2=CC(c3ccco3)n3nnnc3N2)cc1 (configuration not stated) | -8.07% (inactive) | 
CCn1c(NC(=O)c2ccccc2)nc2ccccc21 |  | 9.53 µM (active)
